# The source made the active and inactive calls. Rule for the calls: active = hit-call score of the fitted dose curve at least 0.9, where 1 is the maximum; inconclusive = response in the unintended direction; inactive = score below 0.9.
# Tested on: rat CYP2B1, gene 24300
# Experiment: NVS_ADME_rCYP2B1: NovaScreen (NVS) CYP450-related Enzyme Activity (ADME) Assay for rat CYP2B1 (AID 2283117)
# Summary of the method: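 Cell-free fluorescence enzyme assay, recombinant rat CYP2B1, 0.75 h after dosing. Single-concentration duplicates at 10 uM preceded concentration series (max 20 uM) for actives; acetonitrile as negative-control baseline.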
row,Structure (SMILES),AC50
1,NC(=NCCCCCCN=C(N)/N=C(\N)Nc1ccc(Cl)cc1)/N=C(\N)Nc1ccc(Cl)cc1,5.93 µM (active)
2,CCCCCCCCCCCCCC[P+](CCCC)(CCCC)CCCC,6.5 µM (active)
3,N#CSCSc1nc2ccccc2s1,3.96 µM (active)

# From PubChem BioAssay (EPA / NIEHS)
